# “And” between values parts separate entries of the source, which are not always exact repeats. Equal entries are not always repeated. Inconclusive results are not listed. The source made the active and inactive calls.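 Rule for the calls, unless noted: active = normalized viability below 100% at a tested concentration; inactive = the rest.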
# Tests used:
# [1] = liver-stage malaria parasite growth inhibition, primary screen, cell-based, HepG2, luciferase luminescence, HepG2 viability (AID 624349; in the data active = parasite load remaining mostly below about 12%, no sharp cut-off; inactive = mostly above about 10%;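 note: 100% = mean of DMSO negative control wells on the same plate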); conditions: P. berghei liver stage in HepG2, luciferase luminescence, concentration not given here; parasite load remaining: stronger effect = lower value; viability: measured here: HepG2 viability without parasites
# [2] = stimulators of nuclear beta-catenin in C2C12, primary screen, imaging, WNT3A-conditioned medium, mouse C2C12, NPC library (AID 1117326; in the data active = nuclear beta-catenin stimulation mostly above about 4.2%, no sharp cut-off; inactive = mostly below about 10%); conditions: stronger effect = higher value
# [3] = stimulators of insulin release from INS-1E, primary screen, cell-based, 5 mM glucose, NPC library (AID 1117329;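 active = compound raises insulin release from rat beta cells at 5 mM glucose, no numeric limit stated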); conditions: rat INS-1E insulin secretion, at 10 µM, stronger effect = higher value
# [4] = growth inhibition of GSK3B-pretreated HCT116 cells – cell-based, CellTiter-Glo, 0.2 to 20 µM (AID 1117336;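 active = compounds lowering colon cancer cell viability after pretreatment blocking the GSK3B kinase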); conditions: HCT116 viability after GSK3B inhibitor, at 20 µM, stronger effect = higher value
# [5] = inhibition of endothelial tube formation, primary screen, imaging, VEGF stimulated, CD31 staining, tube area, NPC library (AID 1117340;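 active = compound that reduces growth-factor-driven endothelial tube area in a mixed cell culture, no cutoff stated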); conditions: VEGF-stimulated ADSC/ECFC co-culture, at 10 µM, stronger effect = higher value
# [6] = glucagon-like peptide 1 release enhancers, primary assay, NCI-H716 cell line, NPC library (AID 1117341;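 active = compound raises GLP1 secretion from the human gut endocrine cells, with no numeric limit stated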); conditions: NCI-H716 cells, at 10 µM, stronger effect = higher value
# [7] = HCT116 colon cancer cell growth inhibition, primary screen, CellTiter-Glo luminescence, NPC library (AID 1117342;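 active = compounds that lower survival of HCT116 colon cancer cells in the luminescence readout, no numeric limit stated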); conditions: at 20 µM (top of the series)
# [8] = CellTiter-Glo luminescent readout of SW480 viability loss, NPC library primary (AID 1117343;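 active = compounds that lower viability of the colon cancer cells in the luminescence readout, with no numeric limit stated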); conditions: CellTiter-Glo luminescence; at 20 µM (top of the series) unless noted
# [9] = decreased DLD-1 cellular survival, CellTiter-Glo luminescent readout, NPC compound collection, primary HTS (AID 1117346;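 active = compounds that lower survival of DLD-1 colon cancer cells in the luminescence readout, no cutoff given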); conditions: DLD-1 viability, CellTiter-Glo luminescence; at 20 µM (top of the series)
# [10] = test system: Aerobactin synthetase IucA (Klebsiella pneumoniae); assay: IucA aerobactin synthetase inhibitors, biochemical, Tocris library, absorbance (AID 1345561; call rule not given here;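 note: 100% = enzyme without compound and 0% = no enzyme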); conditions: purified IucA enzyme assay, absorbance (OD) read-out; stronger effect = lower value;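 tested at 8 µM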
# [11] = survival rescue of mitochondrial mutant cells in low glucose, primary screen, MELAS cybrids, Rieske KO mouse fibroblasts, CellTiter-Glo (AID 1508586;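 active = mean z-score across replicates of 1.96 or higher in either the MELAS or the Rieske mutant cell line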;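 note: z relative to plate mean and SD of compound and empty wells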)
# [12] = viability rescue of complex I mutant cybrids, primary screen, cell-based, galactose medium, ATP luminescence (AID 1645843;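 active = z-score of at least 1.8 in each of two replicates, scored against plate mean and spread of sample wells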;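 note: positive z means more ATP and so rescue of galactose-driven cybrid death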); conditions: complex I mutant cybrid cells, 72 h, stronger effect = higher value
# [13] = growth inhibition of DIPG glioma cells, dose response, cell-based, SU-DIPG-XVII, MIPE5.0, CellTiter-Glo, qHTS (AID 1347060; cut-off not given, nearly all actives have AC50 up to about 26 µM;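 for AC50: cells exposed to compound for 48 hours before viability readout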); conditions: SU-DIPG-XVII viability, CellTiter-Glo ATP luminescence
# [14] = growth inhibition of DIPG glioma cells, dose response, cell-based, SU-DIPG-XIII, MIPE4.0, CellTiter-Glo, qHTS (AID 1347061; cut-off not given, nearly all actives have AC50 up to about 37 µM;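 note: cells exposed to compound for 48 hours before readout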); conditions: SU-DIPG-XIII viability, CellTiter-Glo ATP luminescence
# [15] = growth inhibition of DIPG glioma cells, dose response, cell-based, JHH-DIPG-1, MIPE4.0, CellTiter-Glo, qHTS (AID 1347062; cut-off not given, nearly all actives have AC50 up to about 27 µM;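 for AC50: cells exposed to compound for two days before readout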); conditions: JHH-DIPG-1 viability, CellTiter-Glo ATP luminescence
# [16] = SU-DIPG-XXV glioma cell viability, MIPE5.0 library, qHTS (AID 1347068; cut-off not given, nearly all actives have IC50 up to about 30 µM;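 for IC50: cells exposed to compound for 48 hours before viability readout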)
# [17] = target: NAD(+) hydrolase SARM1 (Homo sapiens) (UniProt Q6SZW1); assay: SARM1 TIR NADase inhibitors, cell lysate, NAD-Glo luminescence (AID 1508614;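 active = compound whose remaining NAD level is above about 45 nM, limit read from the data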;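 note: higher remaining NAD means stronger inhibition of SARM1 NADase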); conditions: SAM-TIR HEK293T lysate NADase, at 1 µM, stronger effect = higher value
# [18] = sensitizers of A549 cells to miR-34 induction, primary screen, imaging, A549 dox-inducible miR-34, nuclei and caspase counts (AID 1347080;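 active = compounds whose cell count with miR-34 switched on is under 0.7 times the count with it off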); conditions: A549 miR-34 inducible, Hoechst nuclei count, 48 h
# [19] = ovarian cancer cell viability with rucaparib, profiling panel, oncology-focused library, rucaparib conditional (AID 1508598); conditions: patient-derived ovarian cancer cells, CellTiter-Glo viability, 144 h, stronger effect = lower value
# [20] = MELAS cybrid survival, CellTiter-Glo 48 h, stronger effect = higher value
# [21] = Rieske KO mouse fibroblast survival, CellTiter-Glo 72 h
# NAD(+) hydrolase SARM1 (Homo sapiens), sequence (Q6SZW1 whole entry, looked up): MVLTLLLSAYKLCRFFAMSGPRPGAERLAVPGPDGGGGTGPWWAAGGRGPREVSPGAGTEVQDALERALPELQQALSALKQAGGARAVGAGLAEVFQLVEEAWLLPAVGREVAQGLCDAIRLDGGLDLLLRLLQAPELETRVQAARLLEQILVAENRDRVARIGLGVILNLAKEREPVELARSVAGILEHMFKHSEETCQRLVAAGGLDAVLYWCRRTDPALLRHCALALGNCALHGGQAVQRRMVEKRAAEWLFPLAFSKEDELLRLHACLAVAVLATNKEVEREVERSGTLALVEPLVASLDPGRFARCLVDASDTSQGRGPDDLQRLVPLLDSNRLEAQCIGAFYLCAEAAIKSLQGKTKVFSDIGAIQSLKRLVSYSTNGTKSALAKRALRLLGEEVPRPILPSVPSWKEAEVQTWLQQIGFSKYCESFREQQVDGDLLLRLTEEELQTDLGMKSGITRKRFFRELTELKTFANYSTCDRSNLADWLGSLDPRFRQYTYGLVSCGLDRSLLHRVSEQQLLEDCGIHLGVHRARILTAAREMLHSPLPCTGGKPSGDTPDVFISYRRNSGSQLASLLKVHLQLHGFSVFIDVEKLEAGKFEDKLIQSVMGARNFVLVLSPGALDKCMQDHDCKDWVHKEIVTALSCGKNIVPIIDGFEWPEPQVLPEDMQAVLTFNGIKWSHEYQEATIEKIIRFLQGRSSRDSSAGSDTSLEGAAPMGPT
smiles,measurement,setting,value
CNCCC(Oc1ccccc1OC)c1ccccc1 (stereo not given),parasite load remaining,[1],99.2% (inactive) and 34.1% (inactive)
same,viability,[1],99.6% and 98.5%
same,nuclear beta-catenin stimulation,[2]; at 10 µM,-0.2% (inactive)
same,nuclear beta-catenin stimulation,"[2]; stimulation, at 2 µM",0.5%
same,insulin secretion stimulation,[3],8% (inactive)
same,viability decrease,[4],-108% (inactive)
same,tube area decrease,[5],0.4% (inactive)
same,GLP1 secretion stimulation,[6],1.3% (inactive)
same,inhibition of viability,[7],1.93% (inactive)
same,viability decrease (inhibition),[8],16.6% (inactive)
same,viability decrease (inhibition),[9],-38.2% (inactive)
same,remaining activity,[10],107% (inactive)
same,z-score,[11]; [20],-0.579 (inactive) and 0.865 (inactive)
same,z-score,[11]; [21],-0.0039 and 1.57
same,z-score,[12],-0.245 (inactive) and -0.495 (inactive) and 0.12 (inactive)
CSCC[C@H](NC(=O)[C@H](Cc1c[nH]c2ccccc12)NC(=O)CCNC(=O)OC(C)(C)C)C(=O)N[C@@H](CC(=O)O)C(=O)N[C@@H](Cc1ccccc1)C(N)=O,nuclear beta-catenin stimulation,[2]; at 10 µM,0.1% (inactive)
same,nuclear beta-catenin stimulation,"[2]; stimulation, at 2 µM",1.3%
same,insulin secretion stimulation,[3],0.8% (inactive)
same,viability decrease,[4],-19% (inactive)
same,tube area decrease,[5],5.2% (inactive)
same,GLP1 secretion stimulation,[6],0.3% (inactive)
same,inhibition of viability,[7],-11.9% (inactive)
same,viability decrease (inhibition),[8],23.6% (inactive)
same,viability decrease (inhibition),[9],-23.3% (inactive)
same,outcome,[13],inactive
same,AC50,[14],0.935 µM (active)
same,outcome,[15],inactive
same,outcome,[16],inactive
same,remaining NAD,[17],10 nM (inactive)
O=C(NOCC1CC1)c1ccc(F)c(F)c1Nc1ccc(I)cc1Cl,nuclear beta-catenin stimulation,[2]; at 10 µM,1.5% (inactive)
same,nuclear beta-catenin stimulation,"[2]; stimulation, at 2 µM",1.7%
same,insulin secretion stimulation,[3],-0.4% (inactive)
same,viability decrease,[4],43.3% (inactive)
same,tube area decrease,[5],104% (active)
same,GLP1 secretion stimulation,[6],9.6% (inactive)
same,inhibition of viability,[7],87.4% (active)
same,viability decrease (inhibition),[8],133% (active)
same,viability decrease (inhibition),[9],92.4% (active)
same,AC50,[13],2.35 µM (active)
same,AC50,[14],11.8 µM (active)
same,AC50,[15],16.6 µM (active)
same,IC50,[16],13.2 µM (active)
same,fold change,"[18]; stronger effect = lower value, cell number ratio, induced over uninduced",1.1 (inactive)
same,fold change,[18]; measured here: relative caspase fold change +Dox/-Dox,0.574
same,cell count,"[18]; measured here: total cells with miR-34 induction, stronger effect = lower value",3240
same,cell count,[18]; measured here: total cells without miR-34 induction,2940
same,z-score,[11]; [20],-0.582 (inactive)
same,z-score,[11]; [21],0.299
same,viability,"[19]; at 0.000305 µM, OCI-C5x cells, with rucaparib 10 µM, 100% = cells with rucaparib alone",116% (inactive)
same,viability,"[19]; at 0.000305 µM, OCI-C5x cells, without rucaparib",119% (inactive)
same,viability,"[19]; at 0.000305 µM, OCI-P5x cells, with rucaparib 20 µM, 100% = cells with rucaparib alone",142% (inactive)
same,viability,"[19]; at 0.000305 µM, OCI-P5x cells, without rucaparib",100% (inactive)
same,viability,"[19]; at 0.00122 µM, OCI-C5x cells, with rucaparib 10 µM, 100% = cells with rucaparib alone",112% (inactive)
same,viability,"[19]; at 0.00122 µM, OCI-C5x cells, without rucaparib",120% (inactive)
same,viability,"[19]; at 0.00122 µM, OCI-P5x cells, with rucaparib 20 µM, 100% = cells with rucaparib alone",135% (inactive)
same,viability,"[19]; at 0.00122 µM, OCI-P5x cells, without rucaparib",109% (inactive)
same,viability,"[19]; at 0.00488 µM, OCI-C5x cells, with rucaparib 10 µM, 100% = cells with rucaparib alone",123% (inactive)
same,viability,"[19]; at 0.00488 µM, OCI-C5x cells, without rucaparib",118% (inactive)
same,viability,"[19]; at 0.00488 µM, OCI-P5x cells, with rucaparib 20 µM, 100% = cells with rucaparib alone",126% (inactive)
same,viability,"[19]; at 0.00488 µM, OCI-P5x cells, without rucaparib",97.9% (active)
same,viability,"[19]; at 0.0195 µM, OCI-C5x cells, with rucaparib 10 µM, 100% = cells with rucaparib alone",115% (inactive)
same,viability,"[19]; at 0.0195 µM, OCI-C5x cells, without rucaparib",127% (inactive)
same,viability,"[19]; at 0.0195 µM, OCI-P5x cells, with rucaparib 20 µM, 100% = cells with rucaparib alone",122% (inactive)
same,viability,"[19]; at 0.0195 µM, OCI-P5x cells, without rucaparib",107% (inactive)
same,viability,"[19]; at 0.0781 µM, OCI-C5x cells, with rucaparib 10 µM, 100% = cells with rucaparib alone",121% (inactive)
same,viability,"[19]; at 0.0781 µM, OCI-C5x cells, without rucaparib",111% (inactive)
same,viability,"[19]; at 0.0781 µM, OCI-P5x cells, with rucaparib 20 µM, 100% = cells with rucaparib alone",124% (inactive)
same,viability,"[19]; at 0.0781 µM, OCI-P5x cells, without rucaparib",110% (inactive)
same,viability,"[19]; at 0.313 µM, OCI-C5x cells, with rucaparib 10 µM, 100% = cells with rucaparib alone",121% (inactive)
same,viability,"[19]; at 0.313 µM, OCI-C5x cells, without rucaparib",119% (inactive)
same,viability,"[19]; at 0.313 µM, OCI-P5x cells, with rucaparib 20 µM, 100% = cells with rucaparib alone",106% (inactive)
same,viability,"[19]; at 0.313 µM, OCI-P5x cells, without rucaparib",92.7% (active)
same,viability,"[19]; at 1.25 µM, OCI-C5x cells, with rucaparib 10 µM, 100% = cells with rucaparib alone",104% (inactive)
same,viability,"[19]; at 1.25 µM, OCI-C5x cells, without rucaparib",117% (inactive)
same,viability,"[19]; at 1.25 µM, OCI-P5x cells, with rucaparib 20 µM, 100% = cells with rucaparib alone",87.2% (active)
same,viability,"[19]; at 1.25 µM, OCI-P5x cells, without rucaparib",90.5% (active)
same,viability,"[19]; at 5 µM, OCI-C5x cells, with rucaparib 10 µM, 100% = cells with rucaparib alone",87.6% (active)
same,viability,"[19]; at 5 µM, OCI-C5x cells, without rucaparib",116% (inactive)
same,viability,"[19]; at 5 µM, OCI-P5x cells, with rucaparib 20 µM, 100% = cells with rucaparib alone",61% (active)
same,viability,"[19]; at 5 µM, OCI-P5x cells, without rucaparib",63.3% (active)
